Results: PubChem BioAssay (Tox21)
Where “and” joins values, the source holds several entries; their conditions need not be identical. Equal values may be shown once. Inconclusive results are not listed. Some compounds were tested as several samples or in several runs, with calls that do not always agree. Calls of active or inactive are those of the source. Unless noted, calls follow the shape of the dose curve; as a rule, active = well fitted activation curve with a large enough effect in the repeat runs; inconclusive = weak or mixed curves; inactive = no such curve, though single readings can be large or run the other way.

test: qHTS assay for small molecule agonists of the p53 signaling pathway (AID 651631; calls by dose curve); details: HCT-116 p53RE-bla reporter, beta-lactamase FRET ratio, 16 h; series mostly up to 73.3 µM; activation: at the top concentration
How it was run: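 Quantitative high-throughput format: 4,000 p53RE-bla HCT-116 cells/well, 5 h pre-incubation, 16 h compound exposure at 37 °C, 2 h room-temperature substrate step, fluorescence intensity measured.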
% is scaled to controls: 0 for no effect and ±100 for the full control effect; potency is read from the fitted curve at half-maximal effect.
Also: nearly all actives have a fitted effect of over 15% in size.

| SMILES | activation | Potency |
| --- | --- | --- |
| CC1CCc2cc(F)cc3c(=O)c(C(=O)O)cn1c23 (stereo unspecified) | -4.17% (inactive) | – |
| CC1=CCC(C(C)C)C=C1 (stereo unspecified) | -2.16% (inactive) | – |
| CC(=O)c1ccc2c(c1)[C@H](NC(=O)c1ccc(F)cc1)[C@@H](O)C(C)(C)O2 | -3.95% (inactive) | – |
| C=C(C)C(=O)OC(C)C | -4.49% (inactive) | – |
| CC(C)c1ccccc1C(C)C | -1.88% (inactive) | – |
| CCOc1cc(OCC)c(C(=O)CCC(=O)O)cc1OCC | -3.45% (inactive) | – |
| CC(C)CCCC(C)CCO (stereo unspecified) | 4.71% (inactive) | – |
| CC(C)(C)C1CCCCC1O (stereo unspecified) | 5.87% (inactive) | – |
| CCC(=O)OC(C)(C)C1CC=C(C)CC1 (stereo unspecified) | 4.07% (inactive) | – |
| Cc1ncsc1CCO | 0.953% (inactive) | – |
| CCCOc1ccc2nc(NC(=O)OC)[nH]c2c1 | – | 298 nM (active) |
| COCCOCCOCCOCCOC | 1.74% (inactive) | – |
| CC(=O)Nc1ccc(/C=N/NC(N)=S)cc1 | – | inactive |
| COc1ccc(C(C)=O)cc1 | -1.43% [at 95.1 µM] (inactive) | – |
| N=C(N=C(N)N)N1CCOCC1 | -2.65% [at 34.7 µM] (inactive) | – |
| CCCCCCCCCO | 2.37% (inactive) | – |
| CC[C@H](C)[C@H](N)C(=O)O | 0.579% (inactive) | – |
| Cc1cc(NC(=O)C(=O)O)cc(C)c1Oc1ccc(O)c2c1CCC2 | 1.74% (inactive) | – |
| O=C(C(=O)c1ccc(Br)cc1)c1ccc(Br)cc1 | -3.15% [at 34.7 µM] (inactive) | – |

| SMILES | activation | Potency |
| --- | --- | --- |
| C#CCOC(=O)[C@@H](C)Oc1ccc(Oc2ncc(Cl)cc2F)cc1 | -7.36% (inactive) | – |
| CC(C)=CCCC(C)CC=O (stereo unspecified) | 2.26% (inactive) | – |
| COCCO | 1.17% (inactive) | – |
| O=C=NC1CCC(CC2CCC(N=C=O)CC2)CC1 (stereo unspecified) | -3.19% (inactive) | – |
| CC(C)c1cccc(C(C)C)c1NC(=O)NS(=O)(=O)c1cc(C(C)(C)O)co1 | -2.46% (inactive) | – |
| N#Cc1cc2ccccc2c2ccccc12 | 7.39% [at 95.1 µM] (inactive) | – |
| Nc1nc(N)c2nc(CNc3ccc(C(=O)N[C@@H](CCC(=O)O)C(=O)O)cc3)cnc2n1 | – | inactive and 57.1 nM (active) |
| C1=Cc2ccccc2C1 | -1.6% (inactive) | – |
| CCCCCc1ccc(N)cc1 | -5.82% (inactive) | – |
| Cc1cccc(OCCOc2cccc(C)c2)c1 | 4.57% [at 95.1 µM] (inactive) | – |
| Cc1ccc(C(=O)C(C)CN2CCCCC2)cc1 (stereo unspecified) | -4.97% (inactive) | – |
| N#Cc1c(F)cccc1F | -2.17% (inactive) | – |
| Nc1cnn([C@@H]2O[C@H](CO)[C@@H](O)[C@H]2O)c(=O)n1 | – | 1940 nM (active) |
| CC[C@H](C)[C@@H](C(=O)O)n1sc2ccccc2c1=O | -3.88% (inactive) | – |
| O=C1[C@H](CC[C@H](O)c2ccc(F)cc2)[C@@H](c2ccc(O)cc2)N1c1ccc(F)cc1 | -4.37% (inactive) | – |
| CC(C)(C)C(=O)OCOP(=O)(COCCn1cnc2c(N)ncnc21)OCOC(=O)C(C)(C)C | -2.42% (inactive) | – |
| CC(=O)CC(=O)c1ccccc1 | -2.2% [at 95.1 µM] (inactive) | – |
| CCCCCCc1ccc(N)cc1 | -4.47% (inactive) | – |
| CC(=O)[C@@]1(O)CC[C@H]2[C@@H]3C[C@H](C)C4=CC(=O)CC[C@]4(C)[C@H]3CC[C@@]21C | -2.84% (inactive) | – |

test: qHTS assay for small molecules that induce genotoxicity in human embryonic kidney cells expressing luciferase-tagged ATAD5 (AID 651632); details: HEK293T ATAD5-luciferase induction, 16 h; series mostly up to 83.3 µM; activation: at the top concentration
How it was run: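 Cells were seeded at 2,000 per well, dosed with compound, and incubated 16 hr at 37C in 5% CO2. Luciferase activity was then quantified after a 30 min room-temperature incubation with Amplite.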

| SMILES | activation | Potency |
| --- | --- | --- |
| CC1CCc2cc(F)cc3c(=O)c(C(=O)O)cn1c23 (stereo unspecified) | 2.72% (inactive) | – |
| CC1=CCC(C(C)C)C=C1 (stereo unspecified) | -1.09% (inactive) | – |
| CC(=O)c1ccc2c(c1)[C@H](NC(=O)c1ccc(F)cc1)[C@@H](O)C(C)(C)O2 | 1.78% (inactive) | – |
| C=C(C)C(=O)OC(C)C | 1.93% (inactive) | – |
| CC(C)c1ccccc1C(C)C | 2.95% (inactive) | – |
| CCOc1cc(OCC)c(C(=O)CCC(=O)O)cc1OCC | 1.18% (inactive) | – |
| CC(C)CCCC(C)CCO (stereo unspecified) | -2.27% (inactive) | – |
| CC(C)(C)C1CCCCC1O (stereo unspecified) | -2.88% (inactive) | – |
| CCC(=O)OC(C)(C)C1CC=C(C)CC1 (stereo unspecified) | -4.84% (inactive) | – |
| Cc1ncsc1CCO | -0.853% (inactive) | – |
| CCCOc1ccc2nc(NC(=O)OC)[nH]c2c1 | – | 1680 nM (active) |
| COCCOCCOCCOCCOC | 1.72% (inactive) | – |
| CC(=O)Nc1ccc(/C=N/NC(N)=S)cc1 | – | inactive |
| COc1ccc(C(C)=O)cc1 | -1.28% [at 95.3 µM] (inactive) | – |
| N=C(N=C(N)N)N1CCOCC1 | 0.409% [at 39.1 µM] (inactive) | – |
| CCCCCCCCCO | -1.92% (inactive) | – |
| CC[C@H](C)[C@H](N)C(=O)O | -0.945% (inactive) | – |
| Cc1cc(NC(=O)C(=O)O)cc(C)c1Oc1ccc(O)c2c1CCC2 | 1.65% (inactive) | – |
| O=C(C(=O)c1ccc(Br)cc1)c1ccc(Br)cc1 | 1.73% [at 39.1 µM] (inactive) | – |

| SMILES | activation | Potency |
| --- | --- | --- |
| C#CCOC(=O)[C@@H](C)Oc1ccc(Oc2ncc(Cl)cc2F)cc1 | -3.47% (inactive) | – |
| CC(C)=CCCC(C)CC=O (stereo unspecified) | 4.42% (inactive) | – |
| COCCO | 0.442% (inactive) | – |
| O=C=NC1CCC(CC2CCC(N=C=O)CC2)CC1 (stereo unspecified) | 3.17% (inactive) | – |
| CC(C)c1cccc(C(C)C)c1NC(=O)NS(=O)(=O)c1cc(C(C)(C)O)co1 | 1.92% (inactive) | – |
| N#Cc1cc2ccccc2c2ccccc12 | 2.93% [at 95.3 µM] (inactive) | – |
| Nc1nc(N)c2nc(CNc3ccc(C(=O)N[C@@H](CCC(=O)O)C(=O)O)cc3)cnc2n1 | – | inactive |
| C1=Cc2ccccc2C1 | -0.976% (inactive) | – |
| CCCCCc1ccc(N)cc1 | 2.99% (inactive) | – |
| Cc1cccc(OCCOc2cccc(C)c2)c1 | 2.71% [at 95.3 µM] (inactive) | – |
| Cc1ccc(C(=O)C(C)CN2CCCCC2)cc1 (stereo unspecified) | – | inactive |
| N#Cc1c(F)cccc1F | -1.63% (inactive) | – |
| Nc1cnn([C@@H]2O[C@H](CO)[C@@H](O)[C@H]2O)c(=O)n1 | -4.96% (inactive) | – |
| CC[C@H](C)[C@@H](C(=O)O)n1sc2ccccc2c1=O | 2.31% (inactive) | – |
| O=C1[C@H](CC[C@H](O)c2ccc(F)cc2)[C@@H](c2ccc(O)cc2)N1c1ccc(F)cc1 | -2.51% (inactive) | – |
| CC(C)(C)C(=O)OCOP(=O)(COCCn1cnc2c(N)ncnc21)OCOC(=O)C(C)(C)C | 3.08% (inactive) | – |
| CC(=O)CC(=O)c1ccccc1 | 4.42% [at 95.3 µM] (inactive) | – |
| CCCCCCc1ccc(N)cc1 | 9.06% (inactive) | – |
| CC(=O)[C@@]1(O)CC[C@H]2[C@@H]3C[C@H](C)C4=CC(=O)CC[C@]4(C)[C@H]3CC[C@@]21C | -3.8% (inactive) | – |
